For 20 molecules, inhibition and activation results are on record in PubChem BioAssay.

Test [1] addresses Nuclear receptor coactivator 3 (Homo sapiens) (UniProt Q9Y6Q9). Kind of test: NCOA3 GAL4-fusion reporter inhibition – cell-based, luminescence, quadruplicate, confirmation (AID 588792;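 active = mean inhibition over 43.08%, the solvent-only control mean plus 3 SD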;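 also: 0% = DMSO treated cells and 100% = gossypol at 36 µM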). As to conditions: HEK293 GAL4-SRC3 luciferase reporter, at 3.6 µM, stronger effect = higher value. (In general: A reporter such as luciferase makes a cellular process visible.)
The subject of test [2] is transactivating tegument protein VP16 (Human herpesvirus 1), Gal4-VP16 luciferase reporter. Nature of the test: repression of VP16-driven luciferase reporter – cell-based, luminescence, high throughput, counter-screen for SRC3 inhibitor project (AID 588794; in the data active = inhibition above about 30%). As to conditions: mammalian cells, at 3.6 µM, stronger effect = higher value.
Test [3] has as its target Protein phosphatase methylesterase 1 (Homo sapiens) (UniProt Q9Y570). Kind of test: human PME-1 methylesterase inhibition confirmation – biochemical, fluorescence polarization, FP-Rh probe, triplicate (AID 2171).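 Also: 0% = enzyme with DMSO and 100% = wells lacking PME-1.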 The following applies: recombinant PME-1, FP-Rh probe fluorescence polarization; at 5.9 µM; stronger effect = higher value. Background: In fluorescence polarisation assays a small probe gives low polarisation when free and higher when bound to something large.

Test [4] concerns the target Oxytocin receptor (Homo sapiens) (UniProt P30559). Kind of test: oxytocin receptor activation, retest of hits – fluorescence, CHO-OTR cells, triplicate, confirmation (AID 434963;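 active = mean activation above about 20% derived from the earlier single-dose screen, limit read from the data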;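 also: peak over minimum fluorescence ratio per well during a 100 second FLIPR read; 0% = DMSO alone and 100% = oxytocin high control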). The following applies: Fluo-8 calcium fluorescence, agonist, at 3 µM, stronger effect = higher value.
The target of test [5] is Vasopressin V1a receptor (Homo sapiens) (UniProt P37288). Kind of test: activators of vasopressin V1R in CHO cells – cell-based, triplicate, fluorescence, counter-screen for OXTR agonist project (AID 434991;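 active = mean activation over triplicate exceeds the hit threshold set in the earlier primary screen, cut at about 20% in these data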;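 also: peak over basal fluorescence ratio within a 100 second read; 0% = DMSO alone and 100% = 3 nM vasopressin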). As to conditions: Fluo-8 calcium fluorescence, at 3 µM, stronger effect = higher value. On the technique in general: A counterscreen serves to expose hits that act by an unwanted route or on another target.

Test [6] concerns the target Glutathione S-transferase omega-1 (Homo sapiens) (UniProt P78417). Kind of test: recombinant GSTO1 blockers, retest – biochemical, fluorescence polarization, triplicate, counter-screen for RBBP9 inhibitor project, confirmation (AID 2176;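 active = inhibition above the primary screen's cutoff, its mean inhibition plus 3 SD, cut at about 35% in these data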;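 also: loss of polarization as inhibitors block binding of rhodamine sulfonate ester activity probe; 0% = GSTO1 with DMSO and 100% = wells lacking GSTO1 enzyme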). The following applies: recombinant GSTO1, probe fluorescence polarization; at 5.96 µM; stronger effect = higher value.
Test [7] concerns the target Nuclear receptor coactivator 1 (Homo sapiens) (UniProt Q15788). Nature of the test: NCOA1 GAL4-fusion reporter inhibition – cell-based, luminescence, quadruplicate, confirmation (AID 588820;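 active = mean inhibition above 46.68%, the untreated control wells mean plus 3 SD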;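 also: 0% = DMSO wells and 100% = gossypol 36 µM treated wells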). As to conditions: HEK293 GAL4-SRC1 luciferase reporter, at 3.6 µM, stronger effect = higher value.
A short description of test [8]: repression of VP16-driven luciferase reporter – cell-based, luminescence, high throughput, counter-screen for SRC1 inhibitor project (AID 588824; in the data active = inhibition above about 25%). As to conditions: cell-based VP16 transactivation luciferase luminescence; at 3.6 µM; stronger effect = higher value.
Test [9] deals with transactivating tegument protein VP16 (Human herpesvirus 1). Kind of test: compounds suppressing VP16-driven luciferase signal – cell-based, luminescence, single concentration, counter-screen for SRC2 inhibitor project (AID 652007; in the data active = inhibition above about 36%). As to conditions: cell-based VP16 transactivation luciferase reporter, at 8.9 µM, stronger effect = higher value.
The target of test [10] is Nuclear receptor coactivator 2 (Homo sapiens) (UniProt Q15596). Nature of the test: inhibition of GAL4-SRC2 driven luciferase expression – cell-based, luminescence, HEK293, triplicate, confirmation (AID 652008;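 active = mean inhibition above 46.5%, the solvent-only control mean plus 3 SD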;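 also: 0% = DMSO-treated cells and 100% = Gossypol at 36 µM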). As to conditions: HEK293 GAL4-SRC2 luciferase reporter, at 8.9 µM, stronger effect = higher value.
Nuclear receptor coactivator 2 (Homo sapiens), sequence (Q15596 whole entry, looked up, the tested form may be a part): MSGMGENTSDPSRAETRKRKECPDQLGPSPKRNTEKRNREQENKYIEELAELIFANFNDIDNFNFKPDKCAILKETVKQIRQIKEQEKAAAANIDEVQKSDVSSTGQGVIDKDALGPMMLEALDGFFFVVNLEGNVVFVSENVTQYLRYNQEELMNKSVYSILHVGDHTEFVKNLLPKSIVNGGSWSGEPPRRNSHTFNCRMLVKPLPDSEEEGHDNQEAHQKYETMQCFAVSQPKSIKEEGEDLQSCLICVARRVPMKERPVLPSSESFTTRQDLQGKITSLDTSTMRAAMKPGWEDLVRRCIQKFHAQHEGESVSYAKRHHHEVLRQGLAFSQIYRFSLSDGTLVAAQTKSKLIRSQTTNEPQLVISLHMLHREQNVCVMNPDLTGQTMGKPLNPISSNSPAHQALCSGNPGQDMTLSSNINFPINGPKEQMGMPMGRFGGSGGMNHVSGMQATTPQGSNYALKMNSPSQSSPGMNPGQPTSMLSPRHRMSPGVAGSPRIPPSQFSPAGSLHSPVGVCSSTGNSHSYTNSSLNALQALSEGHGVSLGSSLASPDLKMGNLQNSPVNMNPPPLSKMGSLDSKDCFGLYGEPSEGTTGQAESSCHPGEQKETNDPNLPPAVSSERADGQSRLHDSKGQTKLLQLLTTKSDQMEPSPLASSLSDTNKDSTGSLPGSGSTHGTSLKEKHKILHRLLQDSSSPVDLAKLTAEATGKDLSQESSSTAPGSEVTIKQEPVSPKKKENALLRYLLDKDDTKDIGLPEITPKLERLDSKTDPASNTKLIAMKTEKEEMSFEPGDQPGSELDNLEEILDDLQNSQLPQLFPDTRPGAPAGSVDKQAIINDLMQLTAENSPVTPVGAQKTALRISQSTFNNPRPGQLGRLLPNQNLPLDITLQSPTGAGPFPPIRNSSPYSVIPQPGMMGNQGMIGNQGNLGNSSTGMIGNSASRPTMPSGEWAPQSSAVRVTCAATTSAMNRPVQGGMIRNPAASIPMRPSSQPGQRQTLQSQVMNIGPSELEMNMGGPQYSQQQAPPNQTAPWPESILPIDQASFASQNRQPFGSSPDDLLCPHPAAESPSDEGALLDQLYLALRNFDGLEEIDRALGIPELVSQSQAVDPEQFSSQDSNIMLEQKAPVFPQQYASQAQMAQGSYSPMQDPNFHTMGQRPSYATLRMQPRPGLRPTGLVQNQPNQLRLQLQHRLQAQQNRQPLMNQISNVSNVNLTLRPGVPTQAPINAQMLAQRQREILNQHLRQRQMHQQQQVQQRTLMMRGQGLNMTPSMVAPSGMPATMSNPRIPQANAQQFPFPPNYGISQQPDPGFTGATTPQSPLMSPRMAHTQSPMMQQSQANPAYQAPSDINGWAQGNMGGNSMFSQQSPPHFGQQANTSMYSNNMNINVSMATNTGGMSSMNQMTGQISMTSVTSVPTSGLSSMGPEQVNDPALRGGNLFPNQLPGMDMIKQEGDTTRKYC
The nature of test [11]: StAR promoter reporter inhibitors, counter-screen for LRH-1 inverse agonist project, cell-based, luminescence, high throughput (AID 651611; in the data active = inhibition above about 28%). As to conditions: StAR promoter luciferase reporter counterscreen, at 3.6 µM, stronger effect = higher value.
Test [12] deals with Nuclear receptor subfamily 5 group A member 2 (Homo sapiens) (UniProt O00482). Nature of the test: NR5A2 activity suppression in reporter cells – cell-based, luminescence, confirmation (AID 651613; in the data active = inhibition above about 42%;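 also: HEK293T cells co-transfected with LRH-1 and StAR promoter luciferase reporter; 0% = vehicle wells and 100% = parental cells lacking receptor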). As to conditions: cell-based LRH-1 luciferase reporter, inverse agonism; at 3.6 µM; stronger effect = higher value.
For test [13], the target named is Steroidogenic factor 1 (Homo sapiens) (UniProt Q13285). Kind of test: inverse agonism at SF1 nuclear receptor – cell-based, luminescence, high throughput, counter-screen for LRH-1 inverse agonist project (AID 651614; in the data active = inhibition above about 44%;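 also: cells cotransfected with StAR promoter reporter and SF1 expression vector; 0% = vehicle on cells with receptor and 100% = vehicle on cells lacking receptor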). As to conditions: cell-based SF1 luciferase reporter, at 3.6 µM, stronger effect = higher value.
Test [14] in a line: compounds suppressing VP16-driven luciferase signal – cell-based, luminescence, high throughput, counter-screen for LRH-1 inverse agonist project (AID 651615; in the data active = inhibition above about 33%). As to conditions: Gal4-VP16 luciferase reporter cells, at 3.6 µM, stronger effect = higher value.

Unmarked numbers belong to inactive results. This is one part of the list. Calls of active or inactive are those of the source.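 The calls were made as follows, unless noted: active = inhibition above the hit cutoff set in the earlier primary screen (cut at about 27% in these data); inactive = the rest.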

Nuclear receptor coactivator 3 (Homo sapiens), sequence (Q9Y6Q9 whole entry, looked up, the tested form may be a part): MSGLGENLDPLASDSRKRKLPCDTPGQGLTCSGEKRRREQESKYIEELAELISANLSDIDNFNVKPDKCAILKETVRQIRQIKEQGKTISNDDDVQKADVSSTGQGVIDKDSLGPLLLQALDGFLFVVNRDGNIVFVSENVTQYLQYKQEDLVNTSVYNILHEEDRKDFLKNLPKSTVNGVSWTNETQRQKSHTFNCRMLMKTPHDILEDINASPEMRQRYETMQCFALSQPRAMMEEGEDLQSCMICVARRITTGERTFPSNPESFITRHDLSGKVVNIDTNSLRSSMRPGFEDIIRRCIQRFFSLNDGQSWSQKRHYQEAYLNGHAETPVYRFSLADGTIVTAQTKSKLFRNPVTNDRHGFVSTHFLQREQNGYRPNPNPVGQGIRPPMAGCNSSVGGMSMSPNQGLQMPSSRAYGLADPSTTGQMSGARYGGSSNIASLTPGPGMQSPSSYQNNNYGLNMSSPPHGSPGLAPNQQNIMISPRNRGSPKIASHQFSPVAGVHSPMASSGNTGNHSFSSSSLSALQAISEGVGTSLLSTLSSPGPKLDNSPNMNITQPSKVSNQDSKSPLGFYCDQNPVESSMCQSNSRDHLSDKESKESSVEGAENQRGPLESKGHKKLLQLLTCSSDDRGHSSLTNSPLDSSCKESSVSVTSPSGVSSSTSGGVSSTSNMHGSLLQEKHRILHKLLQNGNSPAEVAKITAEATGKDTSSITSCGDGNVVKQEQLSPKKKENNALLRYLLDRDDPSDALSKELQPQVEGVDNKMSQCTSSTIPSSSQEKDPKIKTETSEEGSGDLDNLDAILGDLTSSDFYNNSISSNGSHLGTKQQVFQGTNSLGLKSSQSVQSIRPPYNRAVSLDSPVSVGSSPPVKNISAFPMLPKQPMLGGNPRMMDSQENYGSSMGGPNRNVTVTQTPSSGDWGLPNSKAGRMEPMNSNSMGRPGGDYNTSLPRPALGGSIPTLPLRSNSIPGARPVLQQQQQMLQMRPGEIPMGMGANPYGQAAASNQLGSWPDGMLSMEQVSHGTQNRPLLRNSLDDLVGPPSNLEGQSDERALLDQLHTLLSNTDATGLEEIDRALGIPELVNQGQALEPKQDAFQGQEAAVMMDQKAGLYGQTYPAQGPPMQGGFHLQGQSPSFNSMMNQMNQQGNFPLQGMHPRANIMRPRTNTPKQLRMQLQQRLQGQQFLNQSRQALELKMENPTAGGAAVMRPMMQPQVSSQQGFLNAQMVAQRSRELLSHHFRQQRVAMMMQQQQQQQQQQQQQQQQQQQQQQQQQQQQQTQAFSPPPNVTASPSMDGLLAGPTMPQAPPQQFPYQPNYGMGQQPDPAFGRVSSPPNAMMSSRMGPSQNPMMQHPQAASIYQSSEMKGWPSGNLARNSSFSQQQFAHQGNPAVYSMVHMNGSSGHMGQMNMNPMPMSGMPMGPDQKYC
Protein phosphatase methylesterase 1 (Homo sapiens), sequence (Q9Y570 whole entry, looked up): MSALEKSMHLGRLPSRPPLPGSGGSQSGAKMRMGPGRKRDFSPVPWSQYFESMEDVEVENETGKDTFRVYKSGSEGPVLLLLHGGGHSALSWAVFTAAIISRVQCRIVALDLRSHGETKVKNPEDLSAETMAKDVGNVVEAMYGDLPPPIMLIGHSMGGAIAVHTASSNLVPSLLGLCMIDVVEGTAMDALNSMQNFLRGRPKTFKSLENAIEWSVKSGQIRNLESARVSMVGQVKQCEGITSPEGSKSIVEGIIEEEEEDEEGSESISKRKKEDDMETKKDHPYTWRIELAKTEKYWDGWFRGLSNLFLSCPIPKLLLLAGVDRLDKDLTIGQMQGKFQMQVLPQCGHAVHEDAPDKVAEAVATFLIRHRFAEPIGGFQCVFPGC
Nuclear receptor coactivator 1 (Homo sapiens), sequence (Q15788 whole entry, looked up, the tested form may be a part): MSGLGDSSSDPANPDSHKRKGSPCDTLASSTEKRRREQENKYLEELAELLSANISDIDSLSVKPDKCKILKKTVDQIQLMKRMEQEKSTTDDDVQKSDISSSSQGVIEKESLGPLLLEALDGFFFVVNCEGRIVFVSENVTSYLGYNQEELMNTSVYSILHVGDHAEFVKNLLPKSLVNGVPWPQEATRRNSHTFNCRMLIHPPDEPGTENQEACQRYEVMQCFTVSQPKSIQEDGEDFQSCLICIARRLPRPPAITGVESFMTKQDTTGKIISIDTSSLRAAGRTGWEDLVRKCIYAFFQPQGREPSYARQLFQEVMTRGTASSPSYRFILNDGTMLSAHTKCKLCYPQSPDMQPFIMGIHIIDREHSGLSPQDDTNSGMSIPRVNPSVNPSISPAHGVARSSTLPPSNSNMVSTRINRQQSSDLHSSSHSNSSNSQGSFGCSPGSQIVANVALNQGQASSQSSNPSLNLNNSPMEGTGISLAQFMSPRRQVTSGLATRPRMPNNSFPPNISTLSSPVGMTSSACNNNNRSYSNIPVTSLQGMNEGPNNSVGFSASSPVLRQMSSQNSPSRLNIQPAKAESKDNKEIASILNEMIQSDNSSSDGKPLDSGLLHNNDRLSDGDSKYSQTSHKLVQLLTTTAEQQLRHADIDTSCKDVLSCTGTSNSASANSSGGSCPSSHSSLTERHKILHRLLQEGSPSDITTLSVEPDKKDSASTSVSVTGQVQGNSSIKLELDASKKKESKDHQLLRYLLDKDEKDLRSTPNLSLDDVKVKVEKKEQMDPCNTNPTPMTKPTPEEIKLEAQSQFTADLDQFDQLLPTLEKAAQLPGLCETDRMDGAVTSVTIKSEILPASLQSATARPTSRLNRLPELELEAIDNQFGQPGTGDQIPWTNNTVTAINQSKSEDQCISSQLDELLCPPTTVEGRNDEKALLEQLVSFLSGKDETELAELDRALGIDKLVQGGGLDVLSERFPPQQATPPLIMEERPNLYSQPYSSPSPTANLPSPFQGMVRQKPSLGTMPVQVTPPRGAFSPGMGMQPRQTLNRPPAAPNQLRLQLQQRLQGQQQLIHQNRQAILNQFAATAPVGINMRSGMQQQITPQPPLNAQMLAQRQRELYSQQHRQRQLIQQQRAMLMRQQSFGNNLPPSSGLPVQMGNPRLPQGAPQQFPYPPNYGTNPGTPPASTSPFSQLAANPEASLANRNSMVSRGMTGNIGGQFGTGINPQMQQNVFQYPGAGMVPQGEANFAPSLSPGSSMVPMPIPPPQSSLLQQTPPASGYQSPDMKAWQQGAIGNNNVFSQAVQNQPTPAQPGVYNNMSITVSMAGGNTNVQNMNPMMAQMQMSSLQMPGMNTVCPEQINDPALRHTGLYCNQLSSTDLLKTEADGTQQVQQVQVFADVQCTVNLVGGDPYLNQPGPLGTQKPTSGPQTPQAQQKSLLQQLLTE
Glutathione S-transferase omega-1 (Homo sapiens), sequence (P78417 whole entry, looked up, the tested form may be a part): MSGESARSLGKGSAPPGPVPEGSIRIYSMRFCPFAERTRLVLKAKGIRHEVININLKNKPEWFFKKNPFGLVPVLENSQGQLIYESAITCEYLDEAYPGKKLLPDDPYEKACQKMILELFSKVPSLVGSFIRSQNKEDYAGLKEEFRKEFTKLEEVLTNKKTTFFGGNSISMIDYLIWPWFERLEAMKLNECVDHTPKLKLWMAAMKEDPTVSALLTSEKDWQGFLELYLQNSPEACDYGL

With `COc1ccc(OC(=O)N(C)C)c(CN(C)C)c1`, the values for the inhibition in [1] and in [2] were 5.12% and -6.66%, respectively.

With `Cc1ccc(S(=O)(=O)N2CCCCC2)cc1NC(=O)CN1CC=C(c2ccccc2)CC1`, in test [3], the inhibition is 85.5% (active).

For the molecule `CC(Cc1ccccc1)NCCC(c1ccccc1)c1ccccc1` (stereo not given), the activation in [4] was 11.2%; in test [5], 4.33%.

Turning to `CCNc1nc2[nH]c(=O)c3c(c2s1)OC(N)=C(C#N)C3c1cccs1` (stereo not given), the inhibition in test [6] was 7.87%.

In the case of `O=C(O)COc1ccccc1/C=C1\C(=O)NC(=O)N(CCC2=CCCCC2)C1=O`, the inhibition in test [6] was 9.09%.

Consider `COC(=O)c1nc(-c2ccc3c(n2)C(=O)C(N)=C(OC)C3=O)c(N)c(-c2ccc(OC)c(OC)c2O)c1C`, for which the inhibition in [3] was 67.4% (active).

Consider `CNc1ccc2nc3ccccc3[n+](C)c2c1`, for which the inhibition in test [3] is 61.7% (active); in test [7], -4.23%; in [8] it was 3.25%.

In the case of `Cc1ccccc1NP(=O)(Oc1ccccc1F)Oc1ccccc1F`, the inhibition in test [3] is 43.5% (active).

Turning to `O=C1C(=O)c2ccccc2-c2ccccc21`, the inhibition in test [3] was 42.8% (active); in test [1], 97.1% (active); in test [2], 95.2% (active); in [7], 95.1% (active); in [8], 93.5% (active); in [9] it was 96.5% (active). In addition, the inhibition in [10] was 98.8% (active).

With `O=c1[nH]c(=O)n(CCC2=CCCCC2)c(O)c1C=NC1CCN(Cc2ccccc2)CC1`, the inhibition was -0.53% in test [1] and 36.4% (active) in [2].

Consider `Nc1c(C(=O)NCc2ccco2)c2nc3ccccc3nc2n1CCN1CCOCC1`, for which the inhibition in [3] was 7.2%.

Take `CN1/C(=C\C=C\C2=[N+](C)c3ccc4ccccc4c3C2(C)C)C(C)(C)c2ccccc21`: the inhibition in test [3] was 79.1% (active).

Consider `COC(=O)[C@@H]1[C@@H](C(=O)OC)C2(c3ccccc3-c3ccccc32)N(c2ccc(Cl)cc2)N1C#N`, for which the inhibition was -0.96% in test [1] and 30.6% (active) in test [2].

For `NP(=O)(OCCCCc1ccccc1)Oc1ccccc1Cl` (stereo not given), the inhibition in test [3] is 47.4% (active).

For `Cc1cc2c(C(C)C)c(O)c(O)c(C=O)c2c(O)c1-c1c(C)cc2c(C(C)C)c(O)c(O)c(C=O)c2c1O`, the values for the inhibition in test [1] and in test [2] were 5.58% and 22.2%, respectively.

Turning to `CC(=O)c1ccc2c(c1)C1C(Cl)C(Sc3ccccc3[N+](=O)[O-])CC1C(c1ccccc1[N+](=O)[O-])N2` (stereo not given), in [3], the inhibition was 20.4%.

For `NP(=O)(Oc1ccc(Cl)cc1)Oc1ccc(Cl)cc1`, the inhibition in test [3] was 63.4% (active).

Regarding `COc1ccc(-n2c(/C=C/c3ccc(O)c(O)c3)nc3ccccc3c2=O)cc1`, the inhibition in test [3] was -10.6%.

On to `Cc1nc2c(=O)n(C)c(=O)nc-2n(C)n1`, for which the inhibition was 33% (active) in [3]; 78.3% (active) in test [11]; 94.5% (active) in test [12]; 83.4% (active) in test [13]; 90.8% (active) in [14]; 62.6% (active) in [9]. The inhibition in test [10] is 77.8% (active).

In the case of `CCCCCCCn1c(=O)c(C(=O)Nc2cnccn2)c(O)c2ccccc21`, the inhibition in test [1] was -22.1%; in [2] it was -5.22%.

As usually defined, the inhibition is the change of the read-out against control, counted positive when it falls.
